Only a selection was taken, and hits are over-represented in it overall.
NS1 function inh – influenza NS1 inhibition | 270,000 tested, 0.4% active | Potency, µM (highest dose often 46.1 µM), for inactives: top-dose activity, positive = more growth | AID 2326; note: potency is the fitted concentration of half-maximal effect; actives are rising curves; nearly all actives have a fitted effect of over 50% in size
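Read-out: OD600 growth recovery of NS1-expressing budding yeast. Cells grown overnight at 30C in -URA glucose medium, washed, resuspended and diluted 1:100 in 2% galactose assay medium, pH 6.0. Same strain lacking NS1 served as positive control.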
SARS PLpro yeast – blocks SARS-CoV papain-like protease in a yeast assay; S. cerevisiae expressing SARS-CoV PLpro, growth rescue; Potency, µM (highest dose often 32.9 µM), without a hit: at the highest dose activity, positive = growth rescue, actives largely listed as activators; 330,000 tested, 0.19% active; note: potency is the fitted concentration of half-maximal effect; 0% is about no effect; nearly all actives have a fitted effect of over 55% in size
Cycloheximide cs – counter-screen for Shiga toxin inhibitors: cycloheximide protein synthesis inhibition. cell reporter, cycloheximide protein synthesis inhibition counterscreen. AID 2314. max response, %. 300,000 tested, 12% active; in the data active = max response mostly above about 13%, no sharp cut-off; inactive = mostly below about 14%; note: read at 38.3 µM for the half of the compounds with a filed dose; 0% is about no effect
Shiga inhibitor – inhibitors of Shiga toxin in Vero cells | Vero cells, Shiga toxin protein synthesis inhibition reporter | 290,000 tested, 9.2% active | AID 2315 | inhibition, % at 38.7 µM; in the data active = inhibition mostly above about 28%, no sharp cut-off; inactive = mostly below about 43%; note: 0% is about no effect
TbPYK inhibitor – T. brucei pyruvate kinase inhibition. TbPYK enzyme, Kinase-Glo Plus ATP luminescence, 45 min. AID 624173. Potency, µM (series often up to 76.8 µM), for the others: at the top dose activity, negative = inhibition, actives largely listed as inhibitors. 410,000 tested, 0.12% active. Q57TT1; active = well fitted curve in the direction sought with a large enough effect; inconclusive = small, poorly fitted or top-dose-only effect, or another doubt; inactive = no such curve, though single readings can be large; an effect the other way counts as inactive or inconclusive; note: potency is the fitted concentration of half-maximal effect; % is set by controls: 0 for no effect and ±100 for the full control effect; nearly all actives have a fitted effect of over 50% in size
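TbPYK + substrate in 50 mM TEA pH 7.2, 100 mM KCl, 10 mM MgCl2, 0.05% BSA, 0.01% Tween-20; cpd pinned; ADP 130 uM final; 45 min RT; Kinase-Glo Plus 10 min; luminescence endpoint.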
LmPK inhibitor – blocks Leishmania mexicana pyruvate kinase activity | Q27686 | 290,000 tested, 0.37% active | purified LmPK, Kinase-Glo ATP luminescence, 1 h | Potency, µM (series often up to 57.5 µM), for inactives: at the highest dose activity change, negative = inhibition, hits mostly inhibitors; active = well fitted curve in the direction sought with a large enough effect; inconclusive = small, poorly fitted or top-dose-only effect, or another doubt; inactive = no such curve, though single readings can be large; an effect the other way counts as inactive or inconclusive; note: potency is the fitted concentration of half-maximal effect; % is set by controls: 0 for no effect and ±100 for the full control effect
Target sequence (Q27686 whole entry, looked up): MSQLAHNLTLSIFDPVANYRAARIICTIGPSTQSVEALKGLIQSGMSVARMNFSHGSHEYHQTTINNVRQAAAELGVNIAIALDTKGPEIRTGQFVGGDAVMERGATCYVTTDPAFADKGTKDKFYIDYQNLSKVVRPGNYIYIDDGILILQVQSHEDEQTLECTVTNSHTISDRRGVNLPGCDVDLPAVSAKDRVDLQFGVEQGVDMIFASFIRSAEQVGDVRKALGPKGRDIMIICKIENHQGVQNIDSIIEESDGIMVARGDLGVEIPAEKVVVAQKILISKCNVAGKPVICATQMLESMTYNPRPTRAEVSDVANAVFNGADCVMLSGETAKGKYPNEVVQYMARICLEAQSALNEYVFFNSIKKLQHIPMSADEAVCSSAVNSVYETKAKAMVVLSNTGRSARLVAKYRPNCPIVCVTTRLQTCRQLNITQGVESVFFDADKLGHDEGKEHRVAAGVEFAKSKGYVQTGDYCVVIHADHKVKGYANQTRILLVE
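Screened at intermediate enzyme activity to detect both inhibitors and activators: LmPK at 0.1 nM, with a 0.5 nM enzyme column as activation reference. PEP 0.5 mM, ADP 0.1 mM; ATP detected by luminescence after 1 h.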
The depositor's hits bear a star; ? = inconclusive; nt = not tested or not shown; ! = not confirmed by another sample. Unless noted, calls come from the whole dose curve.

SMILES	NS1 function inh	SARS PLpro yeast	Cycloheximide cs	Shiga inhibitor	TbPYK inhibitor	LmPK inhibitor
Cc1ccc(NC(=S)NC2CCN(Cc3ccccc3)CC2)cc1C	nt	1%	-1	-8	4%	5%
C/C(=N\NC(=S)Nc1ccc(C(C)C)cc1)c1ccc2c(c1)OCO2	nt	0%	11	35*	-13%	0%
Cc1ccc(-n2ncc3c(N4CCCCCC4)ncnc32)cc1C	nt	nt	nt	nt	-8%	nt
COc1cc(C(=O)NCC2CCCO2)ccc1OCc1ccccc1 (stereo not drawn)	-1%	2%	6	10	-6%	-2%
O=C(Nc1ccc(Cl)c(C(F)(F)F)c1)C1Cc2c(-c3ccc4c(c3)OCO4)ccnc2O1 (stereo not drawn)	nt	nt	nt	nt	-1%	nt
COc1ccccc1/C=C/C(=O)NCC(=O)N=Nc1c(O)[nH]c2ccccc12	-5%	4%	-4	7	-1%	11%
O=C(c1cc(-c2ccco2)on1)N1CCOCC1	-6%	0%	27*	47*	-3%	-7%
O=C(CN1CCCc2ccccc21)N1CCc2ccccc21	1%	-1%	28*	48*	-3%	-3%
O=C(CCSc1ccc(Cl)cc1)NCc1ccccn1	2%	-3%	13*	23	-4%	2%
O=C1CCC(=O)N1CNc1ccc(Oc2ccccc2)cc1	-16%	nt	2	23	-2%	2%
CCc1ccc(N(C(=O)c2csnn2)C(C(=O)NC(C)(C)CC)c2ccccn2)cc1 (stereo not drawn)	nt	3%	9	-13	-8%	-1%
O=C(NCCCCc1ccccc1)Nc1ccc(F)cc1F	-12%	17%	21	34	6%	1%
CCc1ccc(-n2nc(C)c3c(C)cc(=O)n(CC(=O)Nc4cc(Cl)ccc4OC)c32)cc1	nt	nt	nt	nt	0%	nt
Cn1c(SCC(=O)c2ccccc2)nnc1-c1cnccn1	-15%	-7%	27*	59	?	-10%
O=C(CCCc1ccccc1)Nc1cccc(C(=O)O)c1	8%	0%	60*	122*	-2%	2%
CC(=O)c1c(C)[nH]c(C(=O)OCC(=O)NCCc2ccc(F)cc2)c1C	-4%	-1%	-4	2	4%	1%
O=C(O)CCn1cc(-c2ccc(F)cc2)nc1-c1ccncc1	nt	3%	nt	nt	1%	nt
O=c1c2ccccc2cnn1CCOc1ccccc1	-4%	-1%	-1	-12	?	13µM*
N#C/C(=C/c1ccccc1[N+](=O)[O-])c1nc(C2CC2)cs1	-17%	-28%	25*	43	-4%	2%
Cc1cccc(OCC(=O)Nc2ccc3nc(SCc4ccccc4)sc3c2)c1	nt	nt	nt	nt	1%	nt
COc1cc(/C=C(/C#N)c2nc3ccccc3[nH]2)ccc1Oc1ncccc1[N+](=O)[O-]	14%	-10%	13*	24	-2%	0%
COC(=O)c1ccccc1NC(=O)Nc1cc(C)ccn1	1%	0%	2	-5	2%	-1%
O=C(C1CCCN(S(=O)(=O)c2ccc(Br)s2)C1)N1CCN(c2ccc(F)cc2)CC1 (stereo not drawn)	nt	nt	nt	nt	0%	nt
Cc1c(C(=O)O)cccc1-n1c(C)cc(/C=N/Nc2ccc([N+](=O)[O-])cn2)c1C	8%	0%	32*	71*	8%	-1%
Nc1nc(=S)c2[nH]cnc2[nH]1	nt	nt	nt	nt	14µM*!	nt
Cc1ccc(C(=O)N/N=C\c2ccc(OC(=O)c3cccc(F)c3)cc2)cn1	1%	-1%	-3	-3	-7%	-3%
O=C(Cn1cc(C(F)(F)F)ccc1=O)NCc1ccc(F)cc1	2%	1%	29*	36*	5%	-1%
Cc1ccc(C(=O)NC2CCCCCC2)cc1S(=O)(=O)N1CCOCC1	-6%	-2%	28*	30	-4%	-1%
O=C(Cc1c(F)cccc1Cl)Nc1cc(S(=O)(=O)N2CCOCC2)ccc1N1CCOCC1	nt	1%	nt	nt	2%	nt

High-throughput results as filed in PubChem BioAssay.
